Source: PubChem BioAssay
Activity calls are given as the source filed them.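 Rule for the calls, unless noted: active = fluorescence slope after compound addition differing from the mean of all screened samples at 99.7% confidence, in either direction; inactive = the rest.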

Experiments:
[1] = inhibitors of TNFa-induced NFkB p65 translocation, primary screen, imaging, HUVEC, MLSMR starter and 10KST1 sets (AID 438;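 active = inhibition above 20% together with a positive visual image hit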;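 note: compound added about 3h40 before a 20 min TNFalpha stimulation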;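 for inhibition: signal is the nuclear over cytoplasmic p65 intensity ratio per well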); settings: HUVEC TNFa-induced p65 nuclear translocation; cell count: measured here: nuclei count (cytotoxicity indicator), at 2.08 µM; inhibition: at 2 µM, stronger effect = higher value, 0% TNFa-plus-vehicle, 100% no-TNFa wells
[2] = reduction of polyQ htt aggregates in cells – imaging, exon1htt(103Q)mCFP cells, high-content imaging, primary screen (AID 483;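 active = visual image review flags a hit and inhibition of aggregation exceeds 20%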;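 note: compound exposure lasted 3 days before fixation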;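 for nuclei count: percent of the per-plate median nuclei count of sample wells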); settings: exon1htt(103Q)mCFP cell line, aggregate imaging, at 2 µM; inhibition of aggregation: stronger effect = higher value; nuclei count: measured here: cell count, toxicity
[3] = endothelial E-selectin expression blockers – imaging, HUVEC, immunofluorescence, MLSMR starter and 10KST1 sets, primary screen (AID 487;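 active = visually confirmed hit in the image check and inhibition above 20%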;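 for inhibition: signal is fraction of cell area covered by stained E-selectin grains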;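 for nuclei count: 100% = median nuclei count of all wells on the same plate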); settings: HUVEC TNFalpha-induced E-selectin immunofluorescence imaging, at 2 µM; inhibition: stronger effect = higher value; nuclei count: measured here: cell number, toxicity
[4] = biological target: Voltage-gated potassium channel subunit beta-2 (Rattus norvegicus) (UniProt P62483); test: inhibitors of rat Kvbeta2 reductase activity – biochemical, NADPH fluorescence, primary screen (AID 622;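 active = fluorescence slope higher than the sample average by over 3 SD, cut at about -0.22 in these data, passing the limit was not always enough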;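 note: slope of raw intensity against log time taken from 70 to 1610 s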); settings: recombinant KvBeta, 4-cyanobenzaldehyde reduction, at 10 µM, stronger effect = higher value
Sequence of Voltage-gated potassium channel subunit beta-2 (Rattus norvegicus) (P62483 whole entry, looked up): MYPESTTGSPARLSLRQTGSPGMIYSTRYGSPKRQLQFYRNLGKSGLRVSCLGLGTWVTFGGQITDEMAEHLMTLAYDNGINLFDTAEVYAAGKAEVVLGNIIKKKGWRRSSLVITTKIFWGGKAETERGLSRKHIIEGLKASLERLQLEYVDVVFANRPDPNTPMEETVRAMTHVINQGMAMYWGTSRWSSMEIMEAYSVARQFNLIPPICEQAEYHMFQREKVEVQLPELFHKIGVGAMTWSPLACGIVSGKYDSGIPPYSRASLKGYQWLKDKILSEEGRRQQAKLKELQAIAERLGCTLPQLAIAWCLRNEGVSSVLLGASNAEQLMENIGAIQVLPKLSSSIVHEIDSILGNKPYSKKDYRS

[5] = biological target: Voltage-gated potassium channel subunit beta-2 (Rattus norvegicus) (UniProt P62483); test: enhancers of rat Kvbeta2 NADPH turnover – biochemical, NADPH fluorescence, primary screen (AID 623;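 active = NADPH fluorescence slope more negative than the mean of all samples by about 3 SD, 99.7% confidence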;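 note: fluorescence intensity change per second fitted from 20 to 320 s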); settings: Recombinant KvBeta, NADPH fluorescence decrease slope, 10 min; at 10 µM; stronger effect = lower value
[6] = biological target: Alpha-2C adrenergic receptor (Homo sapiens) (UniProt P18825); test: compounds altering alpha2C-coupled GIRK flux – cell-based, HEK293 alpha2C/GIRK1/2, thallium flux, primary screen (AID 624); settings: thallium flux BTC fluorescence, at 10 µM, actives lie on both sides;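 note: slope of fluorescence ratio to pre-addition baseline per second over 15 to 24 s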
Sequence of Alpha-2C adrenergic receptor (Homo sapiens) (P18825 whole entry, looked up): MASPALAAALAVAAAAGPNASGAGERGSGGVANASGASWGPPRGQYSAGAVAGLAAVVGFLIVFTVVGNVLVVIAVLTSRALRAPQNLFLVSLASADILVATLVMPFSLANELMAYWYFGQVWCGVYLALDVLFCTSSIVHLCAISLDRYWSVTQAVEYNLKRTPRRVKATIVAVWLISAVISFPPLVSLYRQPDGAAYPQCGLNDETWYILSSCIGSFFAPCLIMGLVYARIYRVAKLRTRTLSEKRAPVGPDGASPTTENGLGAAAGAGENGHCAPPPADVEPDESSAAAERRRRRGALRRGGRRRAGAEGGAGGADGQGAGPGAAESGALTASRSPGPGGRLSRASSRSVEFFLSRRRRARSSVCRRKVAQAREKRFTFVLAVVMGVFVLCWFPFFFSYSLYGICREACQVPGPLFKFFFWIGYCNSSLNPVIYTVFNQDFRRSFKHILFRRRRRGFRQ

[7] = blockers of RIG-like receptor reporter activation – cell-based, Sendai virus stimulus, luciferase, 10K MLSCN set, TLR/RLR signaling modifier project, primary screen (AID 602276;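 active = inhibition at or above 50% at 10 µM; inactive = inhibition below 50%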;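 note: firefly luciferase from ISG56 promoter only with Renilla not read in this screen; 0% = Sendai virus plus DMSO and 100% = medium plus DMSO without virus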); settings: HEK293 RL24 IRF3 luciferase reporter, at 10 µM, stronger effect = higher value
[8] = TLR3 IRF3 reporter activation blockers – cell-based, poly I:C stimulus, luciferase, 10K MLSCN set, primary screen (AID 602277;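 active = inhibition of the reporter signal at or above 50%; inactive = inhibition below 50%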); settings: HEK293-TLR3 RL24 IRF3 luciferase reporter, at 10 µM, stronger effect = higher value

SMILES	cell count [1]	inhibition [1]	inhibition of aggregation [2]	nuclei count [2]	inhibition [3]	nuclei count [3]	fluorescence slope [4]	NADPH fluorescence slope [5]	slope [6]	inhibition [7]	inhibition [8]
CCN1CCN(Cc2nc3c(c(=O)n(C)c(=O)n3C)n2CC(=O)c2ccccc2)CC1	465	-1.8% (inactive)	-8.6% (inactive)	89.6%	-9.3% (inactive)	106%	-0.556 (inactive)	-3e-05 (inactive)	0.00683 (inactive)	6.82% (inactive)	38.5% (inactive)
CC1=CC2=C(OC1N(C)C)c1cccc3cccc(c13)C2=O (stereo not drawn)	277	23.4% (active)	3.4% (inactive)	96.5%	46.7% (inactive)	100%	-0.493 (inactive)	2e-06 (inactive)	0.00351 (inactive)	5.12% (inactive)	-3.5% (inactive)
CC1CCCc2sc3nc(NCc4ccco4)n4ncnc4c3c21 (stereo not drawn)	335	7.7% (inactive)	8.4% (inactive)	17.7%	5.2% (inactive)	112%	-0.514 (inactive)	-9.2e-06 (inactive)	0.00555 (inactive)	2.57% (inactive)	-0.465% (inactive)
O=C(C1CCCN(S(=O)(=O)c2cccc3nonc23)C1)N1CCC(Cc2ccccc2)CC1 (stereo not drawn)	385	-11.2% (inactive)	3% (inactive)	101%	24.5% (inactive)	59.6%	-0.304 (inactive)	-1e-05 (inactive)	0.00394 (inactive)	7.74% (inactive)	25.7% (inactive)
COC(=O)CSc1nc2ncc(Cl)cc2[nH]1	542	8.6% (inactive)	-23.3% (inactive)	106%	-49.2% (inactive)	106%	-0.462 (inactive)	-6.4e-05 (inactive)	0.00642 (inactive)	15.8% (inactive)	25.3% (inactive)
C=CCNC(=O)c1cc(-c2ccccc2O)on1	856	-0.5% (inactive)	-0.2% (inactive)	109%	-63.2% (inactive)	113%	-0.588 (inactive)	-1.8e-05 (inactive)	0.0069 (inactive)	-22.6% (inactive)	-96.4% (inactive)
COC(=O)Cn1c(=O)c2c(nc3n2CC(C)CN3c2ccc(C)c(C)c2)n(C)c1=O (stereo not drawn)	561	-11% (inactive)	-7.5% (inactive)	110%	-19.2% (inactive)	118%	-0.535 (inactive)	-4.3e-05 (inactive)	0.00607 (inactive)	13.3% (inactive)	36% (inactive)
COCc1ccccc1Cn1cnc2c1c(=O)n(C)c(=O)n2C	346	2% (inactive)	-1.8% (inactive)	107%	25.6% (inactive)	112%	-0.469 (inactive)	-3.6e-05 (inactive)	0.00626 (inactive)	2.14% (inactive)	12.6% (inactive)
Nc1nnnn1/N=C/c1ccccc1OCc1ccccc1	474	4.5% (inactive)	-2.8% (inactive)	101%	-283% (inactive)	138%	-0.496 (inactive)	-4.4e-05 (inactive)	0.00612 (inactive)	7.71% (inactive)	0.143% (inactive)
O=C(c1ccc2nc(N3CCCCC3)sc2c1)N1CCN(c2ccccn2)CC1	669	-0.8% (inactive)	-24.8% (inactive)	99.9%	5% (inactive)	118%	-0.589 (inactive)	5.6e-06 (inactive)	0.00632 (inactive)	-4.41% (inactive)	3.71% (inactive)
O=C(COc1ccccc1Cl)NCc1ccco1	310	-13% (inactive)	7.5% (inactive)	92.3%	-27.9% (inactive)	115%	-0.488 (inactive)	-3e-05 (inactive)	0.00673 (inactive)	-22.9% (inactive)	-43.3% (inactive)
CCc1c(C)c2c(C)nn(-c3ccccc3)c2[nH]c1=O	292	-0.8% (inactive)	21.9% (inactive)	94.5%	-49.1% (inactive)	123%	-0.409 (inactive)	-0.000123 (inactive)	0.00678 (inactive)	6.95% (inactive)	-0.265% (inactive)
CCCC(NC(=O)c1ccccc1)c1nc2ccccc2n1Cc1ccc(C(=O)OC)o1 (stereo not drawn)	722	5.5% (inactive)	7.1% (inactive)	105%	-91.8% (inactive)	119%	-0.372 (inactive)	-3.2e-06 (inactive)	0.00315 (inactive)	0.936% (inactive)	16.6% (inactive)
NC(=O)c1c(NC(=O)CN2CCCC2)sc2c1CCCC2	577	3% (inactive)	5.3% (inactive)	65.3%	15.2% (inactive)	84.6%	-0.599 (inactive)	-1.9e-05 (inactive)	0.00312 (inactive)	-25.4% (inactive)	-70.1% (inactive)
Cc1cc2ncn(C(=O)c3c(-c4ccccc4)noc3C)c2cc1C	202	-15.9% (inactive)	-7.9% (inactive)	85.7%	25.9% (inactive)	99.7%	-0.433 (inactive)	-2.6e-06 (inactive)	0.00548 (inactive)	5.72% (inactive)	18.2% (inactive)
CCN(CC)CCOC(=O)c1c(C)oc2ccc(O)cc12	418	11.9% (inactive)	-8.4% (inactive)	74.1%	30.6% (inactive)	106%	-0.5 (inactive)	-8e-05 (inactive)	0.00511 (inactive)	8.25% (inactive)	6.72% (inactive)
Cc1ccc(N2C(=O)c3ccccc3C2Nc2cccnc2)nc1 (stereo not drawn)	513	-7.7% (inactive)	2.4% (inactive)	92.8%	-91.7% (inactive)	138%	-0.585 (inactive)	2e-05 (inactive)	0.0064 (inactive)	-2.85% (inactive)	4.9% (inactive)
CC(C)(C)NC(=O)NC(=O)COc1ccccc1C#N	432	-28.2% (inactive)	-6.3% (inactive)	108%	-27% (inactive)	139%	-0.591 (inactive)	8.6e-06 (inactive)	0.0068 (inactive)	2.8% (inactive)	-67.2% (inactive)
O=[n+]1cc(-c2ccc(F)cc2)n([O-])c2c1CCC2	391	6.5% (inactive)	8.8% (inactive)	103%	-70% (inactive)	108%	-0.587 (inactive)	3.3e-05 (inactive)	0.00589 (inactive)	5.02% (inactive)	15.4% (inactive)

SMILES	cell count [1]	inhibition [1]	inhibition of aggregation [2]	nuclei count [2]	inhibition [3]	nuclei count [3]	fluorescence slope [4]	NADPH fluorescence slope [5]	slope [6]	inhibition [7]	inhibition [8]
Cc1csc(NC(=O)C(Cc2ccccc2)n2cccc2)n1 (stereo not drawn)	497	-3.7% (inactive)	27% (inactive)	56.5%	-38.3% (inactive)	117%	-0.538 (inactive)	-5.3e-06 (inactive)	0.0101 (active)	1.35% (inactive)	-7.22% (inactive)
CCOC(=O)c1ccc(NCc2nc3ccccc3[nH]2)cc1	670	-7.9% (inactive)	-14.3% (inactive)	102%	-46% (inactive)	126%	-0.558 (inactive)	2.8e-05 (inactive)	0.00739 (inactive)	-76.1% (inactive)	-152% (inactive)
O=C(Nc1ccncc1)c1cccc(F)c1	559	-6.9% (inactive)	-1.2% (inactive)	95.4%	-13.5% (inactive)	68.8%	-0.375 (inactive)	-4.9e-05 (inactive)	0.00567 (inactive)	12.9% (inactive)	13.8% (inactive)
Nn1c(SCC(=O)Nc2ccc(F)cc2)nnc1-c1cccnc1	74	55.5% (active)	-0.3% (inactive)	111%	-112% (inactive)	108%	-0.397 (inactive)	-0.000146 (inactive)	0.00484 (inactive)	12.6% (inactive)	25.6% (inactive)
CCCCSc1nnc([C@H](C)NC(=O)OC(C)(C)C)o1	345	0.2% (inactive)	-2.7% (inactive)	104%	-34.4% (inactive)	112%	-0.266 (inactive)	-2.9e-05 (inactive)	0.00436 (inactive)	11.6% (inactive)	14.8% (inactive)
O=C(CCNS(=O)(=O)c1cccc2nsnc12)Nc1ccc2c(c1)OCCO2	565	-17.9% (inactive)	-1.5% (inactive)	120%	-28% (inactive)	119%	-0.421 (inactive)	-0.00049 (inactive)	0.00512 (inactive)	19.3% (inactive)	23.2% (inactive)
Cn1c(SCC(=O)Nc2ccc3c(c2)oc2ccccc23)nnc1-c1ccccc1	403	-1.1% (inactive)	4.5% (inactive)	96.1%	-52.8% (inactive)	109%	-0.515 (inactive)	-0.000134 (active)	0.0032 (inactive)	-1.19% (inactive)	-25.5% (inactive)
COC(=O)c1cccc(NC(=O)Cc2coc3cc(OC)ccc23)c1	402	11.4% (inactive)	5.4% (inactive)	75.4%	-64.1% (inactive)	120%	-0.595 (inactive)	-6.1e-06 (inactive)	0.0055 (inactive)	4.7% (inactive)	-15.2% (inactive)
CC1(C)C(c2ccccc2)=NC(c2ccccc2)N1O (stereo not drawn)	422	-2.8% (inactive)	1.2% (inactive)	107%	-22.6% (inactive)	113%	-0.428 (inactive)	-3e-05 (inactive)	0.0012 (inactive)	5.11% (inactive)	35.3% (inactive)
COc1ccccc1-c1nc2n(n1)C(c1ccc(Cl)cc1)C(C(N)=O)=C(C)N2 (stereo not drawn)	313	1.8% (inactive)	4.3% (inactive)	101%	-37.7% (inactive)	84.9%	-0.464 (inactive)	1.5e-05 (inactive)	0.00608 (inactive)	11.9% (inactive)	36.9% (inactive)
Fc1ccc(C(c2nnnn2Cc2ccco2)N2CCN(C3CCCCC3)CC2)cc1 (stereo not drawn)	297	-3.3% (inactive)	11.4% (inactive)	98%	-98.2% (inactive)	130%	-0.552 (inactive)	3.4e-05 (inactive)	0.00429 (inactive)	-10.1% (inactive)	-16.4% (inactive)
CCOc1cccc(-n2nnnc2-c2ccc(OC)cc2)c1	208	1.2% (inactive)	-34.6% (inactive)	3.6%	-13.7% (inactive)	112%	-0.591 (inactive)	-1.5e-05 (inactive)	0.00569 (inactive)	43% (inactive)	61.2% (active)
CCCCOc1ccc(S(=O)(=O)n2c(C)nc3ccccc32)cc1	445	-1.5% (inactive)	-1.2% (inactive)	102%	-286% (inactive)	113%	-0.387 (inactive)	1.3e-05 (inactive)	0.00302 (inactive)	9.07% (inactive)	16.6% (inactive)
O=C(CN1CCC(O)(c2ccc3c(c2)OCO3)CC1)OC1CCCCC1	459	-3.6% (inactive)	28.4% (inactive)	67.8%	-55.1% (inactive)	99.5%	-0.313 (inactive)	-4.7e-05 (inactive)	0.00487 (inactive)	8.26% (inactive)	15.6% (inactive)
COc1cc2c(cc1OC)CN(C(=O)COc1ccc(C)c(C)c1)CC2	653	-3% (inactive)	-11.6% (inactive)	106%	17.1% (inactive)	106%	-0.456 (inactive)	1.3e-05 (inactive)	0.00534 (inactive)	18.6% (inactive)	20.9% (inactive)
Cc1ccc(C(=O)Nc2ccc3c(c2)OCO3)cc1S(=O)(=O)N1CCCC1	396	0% (inactive)	12.6% (inactive)	83.3%	14.2% (inactive)	107%	-0.398 (inactive)	1.4e-05 (inactive)	0.00564 (inactive)	10.6% (inactive)	-64.5% (inactive)
O=C(c1ccco1)N1CCN(C(=O)c2cc3c(s2)-c2ccccc2OC3)CC1	684	-5% (inactive)	-23% (inactive)	131%	4.9% (inactive)	102%	-0.0429 (inactive)	3.2e-05 (inactive)	0.00801 (inactive)	-15% (inactive)	-25.8% (inactive)
CC(=O)Nc1ccc2c(c1)nc(CCNC(=O)c1ccccc1)n2C	450	1.3% (inactive)	-15.3% (inactive)	92.7%	-62.8% (inactive)	170%	-0.54 (inactive)	-4.9e-05 (inactive)	0.00514 (inactive)	1.9% (inactive)	98.7% (active)
O=C(O)CCCC(=O)Nc1nc(-c2ccc(F)cc2)cs1	392	-1.3% (inactive)	-6.1% (inactive)	94.3%	-90.5% (inactive)	141%	-0.327 (inactive)	-1.1e-05 (inactive)	0.00291 (inactive)	6.78% (inactive)	14.9% (inactive)
